In the supplement of paper PMC11732987, “Enantioselective OTUD7B fragment discovery through chemoproteomics screening and high-throughput optimisation” (Communications Chemistry, 2025):

What was measured:
Experiment in all cases: log2 ratio of Biotin-Ahx-Ub-VS probe labelling (fragment/DMSO); higher = less target engagement (more negative = stronger competition), active = hit call of the paper (q ≤ 0.05, log2 ratio ≤ -1)
Settings in all cases: compound concentration: 200 uM; treatment time: 3 h
USP19 = biological target: T1, USP19 (UniProt O94966)
T1 sequence (whole entry): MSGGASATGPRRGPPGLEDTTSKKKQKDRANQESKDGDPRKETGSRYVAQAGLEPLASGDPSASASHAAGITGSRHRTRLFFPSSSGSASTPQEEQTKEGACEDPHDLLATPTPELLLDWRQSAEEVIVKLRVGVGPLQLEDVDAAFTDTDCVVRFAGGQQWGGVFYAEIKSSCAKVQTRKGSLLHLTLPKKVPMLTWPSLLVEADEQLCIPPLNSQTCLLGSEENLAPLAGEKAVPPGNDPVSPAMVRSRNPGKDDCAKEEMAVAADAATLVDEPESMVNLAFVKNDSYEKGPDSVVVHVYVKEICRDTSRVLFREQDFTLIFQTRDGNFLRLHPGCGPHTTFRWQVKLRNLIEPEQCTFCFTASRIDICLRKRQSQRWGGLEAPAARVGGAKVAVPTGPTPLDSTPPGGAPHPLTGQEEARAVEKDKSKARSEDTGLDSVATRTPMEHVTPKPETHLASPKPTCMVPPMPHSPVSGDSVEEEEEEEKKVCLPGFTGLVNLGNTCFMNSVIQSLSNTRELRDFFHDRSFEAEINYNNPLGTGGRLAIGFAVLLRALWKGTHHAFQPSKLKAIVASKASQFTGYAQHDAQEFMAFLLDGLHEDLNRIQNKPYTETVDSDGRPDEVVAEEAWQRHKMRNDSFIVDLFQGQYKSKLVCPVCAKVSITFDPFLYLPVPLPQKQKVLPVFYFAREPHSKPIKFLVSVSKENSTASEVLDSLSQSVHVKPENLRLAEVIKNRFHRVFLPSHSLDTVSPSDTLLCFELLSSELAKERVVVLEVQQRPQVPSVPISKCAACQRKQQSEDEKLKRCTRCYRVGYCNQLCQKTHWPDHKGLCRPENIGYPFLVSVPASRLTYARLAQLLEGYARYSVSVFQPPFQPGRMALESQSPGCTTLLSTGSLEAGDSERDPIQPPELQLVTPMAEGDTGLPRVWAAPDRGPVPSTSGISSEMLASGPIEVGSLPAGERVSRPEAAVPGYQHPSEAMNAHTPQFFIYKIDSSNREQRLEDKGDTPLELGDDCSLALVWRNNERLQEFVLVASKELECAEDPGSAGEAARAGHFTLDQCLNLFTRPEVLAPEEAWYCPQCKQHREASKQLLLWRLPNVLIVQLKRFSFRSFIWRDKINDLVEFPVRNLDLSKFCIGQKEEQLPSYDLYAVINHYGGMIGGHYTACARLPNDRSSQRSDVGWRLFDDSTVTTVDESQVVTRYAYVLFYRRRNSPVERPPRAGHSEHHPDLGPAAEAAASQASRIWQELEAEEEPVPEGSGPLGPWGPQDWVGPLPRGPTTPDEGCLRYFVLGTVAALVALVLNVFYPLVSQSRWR
How it was run: (§1)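 HEK293T lysate (495 µg per sample, in Tris/CHAPS/IGEPAL buffer with protease inhibitors) was treated in triplicate with fragment at 200 µM or with DMSO for 3 h. It was then treated with Biotin-Ahx-Ub-VS (0.5 µM final) for 1 h. Labelled DUBs were NeutrAvidin-enriched, digested with LysC and trypsin, and run by diaPASEF LC-MS/MS. Spectronaut label-free quantities were global-median-normalised. Values are average log2 ratios fragment/DMSO by unpaired t-test, using proteins with ≥2 unique peptides.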

USP24 = USP24 (UniProt Q9UPU5)
How it was run: as §1

USP25 = biological target: T2, USP25 (UniProt Q9UHP3)
T2 sequence (whole entry): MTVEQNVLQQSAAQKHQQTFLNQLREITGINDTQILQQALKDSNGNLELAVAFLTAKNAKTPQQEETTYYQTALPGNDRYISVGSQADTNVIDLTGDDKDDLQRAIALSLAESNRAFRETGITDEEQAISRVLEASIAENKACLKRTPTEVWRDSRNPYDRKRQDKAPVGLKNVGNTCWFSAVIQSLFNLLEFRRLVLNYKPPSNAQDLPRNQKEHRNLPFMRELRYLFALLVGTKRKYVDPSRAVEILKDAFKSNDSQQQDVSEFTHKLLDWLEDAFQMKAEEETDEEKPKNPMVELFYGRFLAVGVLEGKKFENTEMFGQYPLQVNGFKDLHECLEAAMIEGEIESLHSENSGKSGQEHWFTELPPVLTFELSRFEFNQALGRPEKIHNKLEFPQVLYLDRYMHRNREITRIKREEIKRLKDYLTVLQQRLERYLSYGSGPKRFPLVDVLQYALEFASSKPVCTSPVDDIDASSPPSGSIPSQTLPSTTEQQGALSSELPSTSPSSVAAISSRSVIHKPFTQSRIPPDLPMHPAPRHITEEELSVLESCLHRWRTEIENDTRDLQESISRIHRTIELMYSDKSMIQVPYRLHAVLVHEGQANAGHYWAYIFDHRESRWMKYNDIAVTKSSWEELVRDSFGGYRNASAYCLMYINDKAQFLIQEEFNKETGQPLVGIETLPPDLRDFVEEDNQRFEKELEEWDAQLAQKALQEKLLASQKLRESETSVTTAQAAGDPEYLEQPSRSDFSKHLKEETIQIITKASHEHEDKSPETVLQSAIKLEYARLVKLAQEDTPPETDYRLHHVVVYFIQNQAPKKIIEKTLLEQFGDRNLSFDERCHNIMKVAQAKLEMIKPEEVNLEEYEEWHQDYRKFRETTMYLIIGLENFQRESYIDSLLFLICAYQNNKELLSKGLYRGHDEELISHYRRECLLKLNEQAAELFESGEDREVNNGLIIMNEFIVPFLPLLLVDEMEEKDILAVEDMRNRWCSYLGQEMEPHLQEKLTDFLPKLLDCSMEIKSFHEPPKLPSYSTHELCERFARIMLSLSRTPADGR
How it was run: as §1

USP28 = biological target: T3, USP28 (UniProt Q96RU2)
T3 sequence (whole entry): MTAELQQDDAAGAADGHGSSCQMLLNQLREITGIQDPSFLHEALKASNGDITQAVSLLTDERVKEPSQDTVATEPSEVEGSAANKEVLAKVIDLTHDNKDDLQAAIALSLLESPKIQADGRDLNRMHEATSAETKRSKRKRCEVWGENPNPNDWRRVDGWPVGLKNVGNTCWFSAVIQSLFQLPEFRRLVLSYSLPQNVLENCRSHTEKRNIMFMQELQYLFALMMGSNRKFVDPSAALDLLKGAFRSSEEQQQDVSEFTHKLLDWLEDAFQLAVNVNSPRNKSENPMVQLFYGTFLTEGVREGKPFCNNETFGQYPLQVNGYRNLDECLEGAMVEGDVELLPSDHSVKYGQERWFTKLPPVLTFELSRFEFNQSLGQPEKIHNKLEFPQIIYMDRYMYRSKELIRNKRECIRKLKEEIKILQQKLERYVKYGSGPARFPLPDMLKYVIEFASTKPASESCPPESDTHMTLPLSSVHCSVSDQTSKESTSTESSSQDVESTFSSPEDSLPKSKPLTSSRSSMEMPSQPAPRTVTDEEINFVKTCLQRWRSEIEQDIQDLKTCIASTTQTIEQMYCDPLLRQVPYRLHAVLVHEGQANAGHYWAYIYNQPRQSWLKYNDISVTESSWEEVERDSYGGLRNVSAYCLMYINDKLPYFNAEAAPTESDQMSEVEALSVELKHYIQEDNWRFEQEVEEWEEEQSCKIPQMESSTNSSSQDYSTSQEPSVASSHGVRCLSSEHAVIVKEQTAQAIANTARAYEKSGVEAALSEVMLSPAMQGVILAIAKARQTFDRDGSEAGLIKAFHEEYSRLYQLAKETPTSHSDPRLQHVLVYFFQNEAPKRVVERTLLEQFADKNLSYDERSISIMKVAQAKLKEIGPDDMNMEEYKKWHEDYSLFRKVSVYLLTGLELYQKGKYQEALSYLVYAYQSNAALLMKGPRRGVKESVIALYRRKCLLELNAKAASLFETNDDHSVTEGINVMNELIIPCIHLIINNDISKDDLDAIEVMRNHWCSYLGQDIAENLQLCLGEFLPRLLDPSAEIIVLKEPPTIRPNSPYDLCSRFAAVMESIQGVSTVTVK
How it was run: as §1

Measured: log2 ratio of Biotin-Ahx-Ub-VS probe labelling

Chain of USP24 (Q9UPU5 whole entry): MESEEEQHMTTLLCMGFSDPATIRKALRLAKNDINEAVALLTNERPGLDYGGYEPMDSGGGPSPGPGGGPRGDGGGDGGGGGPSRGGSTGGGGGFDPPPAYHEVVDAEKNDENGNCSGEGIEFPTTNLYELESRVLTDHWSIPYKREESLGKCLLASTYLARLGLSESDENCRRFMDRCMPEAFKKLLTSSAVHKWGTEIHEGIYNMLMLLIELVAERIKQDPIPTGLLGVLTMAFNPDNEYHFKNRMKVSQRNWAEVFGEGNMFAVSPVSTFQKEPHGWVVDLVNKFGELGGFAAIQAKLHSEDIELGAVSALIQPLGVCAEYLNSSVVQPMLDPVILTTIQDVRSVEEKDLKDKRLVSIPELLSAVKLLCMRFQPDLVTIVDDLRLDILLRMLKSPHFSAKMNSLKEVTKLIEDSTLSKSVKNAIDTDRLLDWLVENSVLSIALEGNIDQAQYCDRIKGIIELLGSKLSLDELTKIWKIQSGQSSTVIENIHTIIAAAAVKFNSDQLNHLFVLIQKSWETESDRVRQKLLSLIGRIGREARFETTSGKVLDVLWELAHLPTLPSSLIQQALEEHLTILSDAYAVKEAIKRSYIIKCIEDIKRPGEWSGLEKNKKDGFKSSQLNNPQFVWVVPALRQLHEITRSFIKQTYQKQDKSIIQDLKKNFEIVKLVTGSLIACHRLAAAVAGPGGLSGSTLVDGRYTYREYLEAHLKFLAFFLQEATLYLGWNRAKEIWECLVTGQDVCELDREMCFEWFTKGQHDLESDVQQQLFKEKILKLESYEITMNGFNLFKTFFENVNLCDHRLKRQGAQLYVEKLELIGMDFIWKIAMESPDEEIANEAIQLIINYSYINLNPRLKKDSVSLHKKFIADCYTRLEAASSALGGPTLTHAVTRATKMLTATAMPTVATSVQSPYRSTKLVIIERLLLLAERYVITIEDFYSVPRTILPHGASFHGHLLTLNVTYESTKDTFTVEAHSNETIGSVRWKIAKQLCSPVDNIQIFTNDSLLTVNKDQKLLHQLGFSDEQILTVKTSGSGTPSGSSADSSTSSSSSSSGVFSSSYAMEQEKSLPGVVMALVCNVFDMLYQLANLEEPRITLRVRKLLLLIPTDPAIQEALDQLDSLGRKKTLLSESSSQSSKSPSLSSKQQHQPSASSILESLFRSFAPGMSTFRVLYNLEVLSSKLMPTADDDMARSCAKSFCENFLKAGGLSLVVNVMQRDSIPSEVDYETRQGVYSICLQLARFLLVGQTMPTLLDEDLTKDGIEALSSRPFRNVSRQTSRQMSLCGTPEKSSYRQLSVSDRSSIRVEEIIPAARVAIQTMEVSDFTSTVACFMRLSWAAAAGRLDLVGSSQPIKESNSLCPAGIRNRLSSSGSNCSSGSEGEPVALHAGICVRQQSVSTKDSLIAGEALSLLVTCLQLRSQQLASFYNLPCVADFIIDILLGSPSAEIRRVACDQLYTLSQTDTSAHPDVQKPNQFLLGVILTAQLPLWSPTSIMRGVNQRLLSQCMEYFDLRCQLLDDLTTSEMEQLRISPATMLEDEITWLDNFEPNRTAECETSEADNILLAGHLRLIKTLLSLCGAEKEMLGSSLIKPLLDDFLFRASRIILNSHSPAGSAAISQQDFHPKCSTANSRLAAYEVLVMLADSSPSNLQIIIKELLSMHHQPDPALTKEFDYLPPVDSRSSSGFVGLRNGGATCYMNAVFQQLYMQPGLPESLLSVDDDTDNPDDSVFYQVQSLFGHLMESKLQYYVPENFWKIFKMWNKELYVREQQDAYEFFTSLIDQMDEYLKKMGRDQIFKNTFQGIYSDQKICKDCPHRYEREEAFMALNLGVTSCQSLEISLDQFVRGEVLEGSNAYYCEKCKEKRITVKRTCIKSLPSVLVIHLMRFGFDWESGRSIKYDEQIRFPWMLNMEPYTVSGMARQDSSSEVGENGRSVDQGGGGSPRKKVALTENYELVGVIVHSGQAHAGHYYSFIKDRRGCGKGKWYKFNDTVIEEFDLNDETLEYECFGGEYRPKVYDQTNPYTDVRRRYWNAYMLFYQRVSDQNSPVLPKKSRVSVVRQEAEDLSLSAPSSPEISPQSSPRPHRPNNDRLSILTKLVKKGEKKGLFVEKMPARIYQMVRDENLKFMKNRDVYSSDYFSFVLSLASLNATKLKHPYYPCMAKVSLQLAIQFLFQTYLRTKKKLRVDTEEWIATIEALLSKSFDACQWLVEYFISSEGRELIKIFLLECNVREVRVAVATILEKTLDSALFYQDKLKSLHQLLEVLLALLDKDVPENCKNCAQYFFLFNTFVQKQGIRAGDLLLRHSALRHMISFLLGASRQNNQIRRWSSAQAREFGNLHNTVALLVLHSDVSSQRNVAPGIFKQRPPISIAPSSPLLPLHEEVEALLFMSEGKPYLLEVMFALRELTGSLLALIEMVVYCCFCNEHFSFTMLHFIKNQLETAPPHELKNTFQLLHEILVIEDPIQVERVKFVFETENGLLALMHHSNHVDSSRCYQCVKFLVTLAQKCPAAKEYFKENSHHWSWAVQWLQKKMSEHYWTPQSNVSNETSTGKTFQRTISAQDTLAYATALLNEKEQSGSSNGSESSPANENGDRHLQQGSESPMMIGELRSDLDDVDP

Cc1cccc2nc(CCNC(=O)CCl)cn12.Cl
inactive: USP19 -0.242 | USP24 -0.429 | USP25 -0.267 | USP28 -0.53
